This is an account of results in the supplement of paper PMC3414501.

Test [1] concerns S. cerevisiae NKY1551 his4x/his4B, sporulating. The test can be described thus: HIS4 meiotic recombination assay sensitivity score (z-score vs DMSO controls); higher = stronger inhibition of sporulation/recombination, active = hit call of the paper.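 Further: active if sensitivity score above 5.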
Test [2] relates to S. cerevisiae AD1-9 (efflux-pump deficient), vegetative growth in YPD. The experiment in a line: growth sensitivity score (doubling time z-score vs DMSO controls); higher = slower growth, strongly negative scores also mark growth inhibition (complete suppression), active = hit call of the paper. The essentials: (§1)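 Yeast (Saccharomyces cerevisiae BY4741 and AD1-9) was grown in rich medium in microtiter plates from a starting OD600 of 0.065, with optical density read every 15 min over 24 hours. The growth sensitivity score was the difference between compound and solvent-only means, divided by the solvent-only standard deviation. Every experiment had eight solvent-only wells.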

The subject of test [3] is S. cerevisiae BY4741 (wild-type), vegetative growth in YPD. The description is as above. The essentials: as §1
For test [4], the system named is S. cerevisiae SK1 pCDA2-eGFP (USY613), sporulating. The test can be described thus: CDA2-GFP sporulation assay sensitivity score (z-score vs DMSO controls); higher = stronger inhibition of sporulation, active = hit call of the paper.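 Further: active if sensitivity score above 5.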

On to `CN(CCCN1c2ccccc2CCc2ccccc21)CC(=O)c1ccc(Cl)cc1` [Lofepramine] (stock concentration (mM, diluted 1:100): 10), for which, in test [1], the “HIS4 meiotic recombination assay sensitivity score” value was 3.17 (inactive). Further, the growth sensitivity score in test [2] was 51.9 (active); in test [3], 3.15 (active).

On to `CN1CC(=O)N2[C@H](c3ccc4c(c3)OCO4)c3[nH]c4ccccc4c3C[C@@H]2C1=O` [Tadalafil] (stock concentration (mM, diluted 1:100): 10), for which the “CDA2-GFP sporulation assay sensitivity score” value in test [4] is -4.01 (inactive). The results for the growth sensitivity score in test [2] and in test [3] were -2.54 and -1.71 (inactive), respectively.

`CN(C)[C@@H]1C(O)=C(C(=O)NCN2CCCC2)C(=O)[C@@]2(O)C(O)=C3C(=O)c4c(O)cccc4[C@@](C)(O)[C@H]3C[C@@H]12` [Rolitetracycline] (stock concentration (mM, diluted 1:100): 10): in test [1], the “HIS4 meiotic recombination assay sensitivity score” value is 3.05 (inactive). Also, the results for the growth sensitivity score in test [2] and in test [3] were -1.77 (inactive) and -1.17 (inactive), respectively.

In the case of `CN1CCN(CCCN2c3ccccc3Sc3ccc(Cl)cc32)CC1` [Prochlorperazine] (stock concentration (mM, diluted 1:100): 10.4), in test [4], the “CDA2-GFP sporulation assay sensitivity score” value was 2.72 (inactive). In addition, the “HIS4 meiotic recombination assay sensitivity score” value in test [1] was -2.14 (inactive). In test [3], the growth sensitivity score is 146 (active).

With `CC(C)(O)c1ccccc1CC[C@@H](SCC1(CC(=O)O)CC1)c1cccc(/C=C/c2ccc3ccc(Cl)cc3n2)c1` [Montelukast] (stock concentration (mM, diluted 1:100): 9.6), the “HIS4 meiotic recombination assay sensitivity score” value in test [1] is 0.61 (inactive). Also, the growth sensitivity score in test [2] was 0.91 (inactive); in test [3] it was -1.05 (inactive).

As to `CN(CCOc1ccc(NS(C)(=O)=O)cc1)CCc1ccc(NS(C)(=O)=O)cc1` [Dofetilide] (stock concentration (mM, diluted 1:100): 10), the “CDA2-GFP sporulation assay sensitivity score” value in test [4] is -0.99 (inactive). In addition, the growth sensitivity score in test [2] was -1.59 (inactive); in test [3] it was -2.19.
